Shown are actives, neighbours in structure and some others; about 10% of the full set was active somewhere.
SW480 rereplic – DNA re-replication induction in SW480 cells; SW480 DNA re-replication, Hoechst DNA content imaging, 48 h; Potency, µM (titrated, usually from 46.1 µM), for inactives: top-dose re-replication activation, most hits filed as activators; hit rate 1.8% among 340,000; AID 624297; note: % of control where 0% means no effect; nearly all actives have a fitted effect of over 55% in size
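First, 250 cells per well were seeded. Next, compound or vehicle (23 nL) was pinned in, plates sat 48 hr at 37 C. Finally Hoechst was added for 40 min before fluorescence scanning.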
KB-3-1 cytotox – KB-3-1 parental cell cytotoxicity; KB-3-1 viability, CellTiter-Glo ATP luminescence, 72 h; Potency, µM (top dose mostly 46.1 µM), usual class: cytotoxic; hit rate 1.4% among 400,000; note: % is set by controls: 0 for no effect and ±100 for the full control effect; nearly all actives have a fitted effect of over 60% in size
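Parental KB-3-1 adenocarcinoma cells in phenol-red-free DMEM with 10% FBS were pin-treated with compounds at several concentrations, incubated 72 h at 37 °C, and viability read by CellTiter-Glo luminescence; concentration-effect curves were fitted after normalization.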
VP16 counter – Gal4-VP16 reporter inhibition counter-screen | hit rate 3.5% among 310,000 | Potency, µM (titrated, usually from 53.6 µM), without a hit: top-dose activity, negative = inhibition, hits mostly inhibitors | Drosophila S2 Gal4-VP16 UAS-luciferase, luminescence, 20 h;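 note: Gal4-VP16 expression switched on by copper sulfate through the metallothionein promoter; % is set by controls: 0 for no effect and ±100 for the full control effect; nearly all actives have a fitted effect of over 50% in size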
MCF10A rerep – induces DNA re-replication in MCF 10a normal breast cells; MCF 10A DNA re-replication, Hoechst nuclear intensity, 48 h; Potency, µM (top dose mostly 46.1 µM), for inactives: at the top dose activity, positive = re-replication, usual class: activators; AID 624296; hit rate 2.9% among 350,000; note: % of control where 0% means no effect; nearly all actives have a fitted effect of over 50% in size
KB-V1 cytotox – KB-V1 MDR subline cytotoxicity. Potency, µM (highest dose often 46.1 µM), most hits filed as cytotoxic. KB-V1 MDR cells viability, CellTiter-Glo, 72 h. hit rate 3.4% among 400,000. AID 1347076; note: % is set by controls: 0 for no effect and ±100 for the full control effect; nearly all actives have a fitted effect of over 60% in size
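Cytotoxicity via CellTiter-Glo luminescence after 72 h compound exposure at 37 degrees C. Cells: drug-selected KB-V1 line, DMEM phenol-red free plus 10% FBS. Compounds tested at multiple concentrations; normalized data fitted to concentration-effect curves.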
RORgamma inh – blocks mouse ROR gamma transcriptional activity; P51450; Drosophila S2 Gal4-RORgamma UAS-luciferase reporter, 20 h; Potency, µM (doses to about 53.6 µM), without a hit: at the highest dose activity change, negative = inhibition, actives largely listed as inhibitors; hit rate 5.4% among 310,000; AID 2551; note: % is set by controls: 0 for no effect and ±100 for the full control effect; nearly all actives have a fitted effect of over 60% in size
Target sequence (P51450 whole entry, looked up, the tested form may be a part): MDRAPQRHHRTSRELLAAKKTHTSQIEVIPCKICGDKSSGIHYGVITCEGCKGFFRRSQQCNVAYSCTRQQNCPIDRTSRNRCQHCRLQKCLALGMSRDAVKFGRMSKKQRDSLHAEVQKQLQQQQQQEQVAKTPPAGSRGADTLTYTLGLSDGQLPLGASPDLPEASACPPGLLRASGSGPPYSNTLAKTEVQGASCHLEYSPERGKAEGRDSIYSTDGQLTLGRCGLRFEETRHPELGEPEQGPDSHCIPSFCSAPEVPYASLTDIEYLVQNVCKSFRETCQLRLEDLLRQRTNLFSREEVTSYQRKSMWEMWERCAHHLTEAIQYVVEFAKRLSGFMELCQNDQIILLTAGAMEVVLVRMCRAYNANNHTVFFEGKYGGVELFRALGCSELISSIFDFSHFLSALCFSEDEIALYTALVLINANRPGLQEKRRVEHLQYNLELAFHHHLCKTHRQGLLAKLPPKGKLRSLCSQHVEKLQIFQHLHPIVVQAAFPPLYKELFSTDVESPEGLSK
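Read-out: Photinus luciferase luminescence; inhibitors lower reporter signal. Insect Schneider cells with Gal4-ROR gamma fusion under metallothionein promoter, UAS reporter; 700 uM final copper sulfate induction, 20 hr, ambient temperature.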
* marks the source's active call; other numbers are inactive results; i = inactive; ? = inconclusive; . = no result shown; ! = not active in a repeat; [ ] = remark or other dose. Calls come from the whole dose curve; as a rule, active = well fitted curve in the direction sought with a large enough effect; inconclusive = small, poorly fitted or top-dose-only effect, or another doubt; inactive = no such curve, though single readings can be large; an effect the other way counts as inactive or inconclusive. Potency is the fitted concentration of half-maximal effect.

SMILES | SW480 rereplic | KB-3-1 cytotox | VP16 counter | MCF10A rerep | KB-V1 cytotox | RORgamma inh
O=C(O)C1C(C(=O)Nc2ccc(Cl)cc2)C2C=CC1C21CC1 (stereo not given) | -5% | i | -1% | ? | 21µM* | 31%
CC(=O)/C=C\c1ccccc1OC(=O)c1cc2ccccc2oc1=O | -19% | i | 16% | 4% | i | -23%
Cc1ccc(S(=O)(=O)N2C[C@H]3N(C(=O)OC(C)C)N(C(=O)OC(C)C)C[C@H](OC(=O)Nc4c(C)noc4C)[C@@]3(O)C2)cc1 | . | i | . | . | i | .
O=C(CSc1ccc2ccccc2c1)NC1CCCc2ccccc21 (stereo not given) | 5% | i | -6% | 9% | 15µM* | 10%
Cc1ccc(-c2nc3ccccn3c2C=O)cc1 | -5% | i | -13% | -7% | ? | 7%
Cc1ccc2nc(SCC(=O)c3ccc(Cl)s3)[nH]c2c1 | -6% | i | 29% | -3% | 13µM* | 33%
O=C1c2c(O)ccc(O)c2C(=O)c2c(NCCNCCO)ccc(NCCNCCO)c21 | -9% | 0.65µM* | ? | -4% | 21µM* | 10µM*!
COc1ccc(/C=C(/C(=O)c2cccs2)N2C=CC=CC2=C(C#N)C#N)cc1 | ? | i | 2.8µM* | ? | i | 2.2µM*
C=C(C)COc1ccc(-c2[nH]ncc2-c2ccc(OC)cc2)c(O)c1 | 13% | i | ? | ? | i | 11µM*
CCOC(=O)c1nn(C23CC4CC(CC(C4)C2)C3)c2c1C(=O)N(c1ccc(C)cc1)C2=O | -9% | i | 7.1µM* | 7% | ? | 11µM*
Cc1cc(S(=O)(=O)N2CCCC2)ccc1OCC(=O)NCc1ccccn1 | -6% | i | -7% | -12% | ? | 40%
COc1cccc(Nc2ncc3nc(C)c(=O)n(CCc4ccccc4)c3n2)c1 | . | . | 8% | . | . | 6%
CCOC(=O)c1ccc(NC(=O)c2c(N3CCCC3=O)c3cc(OC)ccc3n2C)cc1 | . | i | . | . | i | .
Cc1onc(-c2ccccc2)c1C(=O)N/N=C/c1ccc(Br)cc1 | 3% | i | ? | -4% | i | ?
COc1ccc2[nH]cc(CCNc3ccnc(-c4ccc(C(=O)N(C)C)cc4)n3)c2c1 | . | . | 0% | . | . | 9%
CC(=O)Nc1ccc(S(=O)(=O)NCc2ccccn2)cc1 | -8% | i | -22% | -4% | i | 4%
COc1ccccc1CN(C)CC(=O)Nc1ccc(Cl)cc1F | -60% | i | -4% | 1.2µM* | i | 21%
CC(C)CN1CCc2nc(Nc3ccc(F)cc3F)ncc2C1 | . | i | . | . | i | .
COc1ccc(Cn2c(SCc3ccc(C(=O)NCc4cccs4)cc3)nc3ccncc32)cc1 | . | i | . | . | i | .
Cn1c(CN2CCCCC2)nc2cc(NC(=O)c3ccccc3Cl)ccc21 | 0% | ? | 5% | -3% | 15µM*! | -23%
NCCC[C@@H](CC(=O)N[C@@H]1CCNC[C@H]1C(=O)N[C@H](CC(=O)N[C@@H](CCC(=O)O)CC(=O)O)Cc1ccccc1)NC(=O)C[C@H](Cc1ccccc1)NC(=O)[C@@H]1CNCC[C@H]1N | . | . | -10% | . | . | 12%
CCn1c(SCc2nc(CC(=O)Nc3ccccc3OC)no2)nnc1-c1cccs1 | -5% | i | 2% | 0% | 5.8µM* | 29%
Cc1c(CCC(=O)O)c(=O)oc2cc(OCc3ccccc3Br)ccc12 | 4% | i | 3.2µM* | 19% | i | -40%
CN(C)c1ccc(/C=C/c2c([N+](=O)[O-])c(=O)n(C)c(=O)n2C)cc1 | -6% | i | -4% | -6% | i | 3%
COc1ccccc1NC(=O)C1=C(C)Nc2nc(SCC(=O)c3ccc(C)cc3)nn2C1c1ccc(F)cc1 (stereo not given) | . | i | . | . | i | .
SMILES | SW480 rereplic | KB-3-1 cytotox | VP16 counter | MCF10A rerep | KB-V1 cytotox | RORgamma inh
COCCNC(=O)c1cccc(OC2CCN(C(C)COc3ccccc3)CC2)c1 (stereo not given) | -34% | i | 2% | 1.8µM* | i | 25%
CCOC(=O)c1cnc(-n2nc(C)cc2C)nc1NCc1ccc2c(c1)OCO2 | ? | ? | 3.2µM* | ? | ? | 3.5µM*
O=C1[C@H](Cc2ccccc2)NCCCC[C@H](c2ccc(Cl)cc2)N1Cc1ccccc1 | -4% | ? | . | ? | ? | .
CC(=S)/C=C1\Sc2ccccc2N1C | 1% | i | 10µM* | 1% | i | 5µM*
CC1CCCCC1N(C)C1CCN(C(=O)CNC(=O)/C=C/c2cccc(Cl)c2)CC1 (stereo not given) | ? | i | 1% | -2% | i | -21%
COc1ccccc1Cc1c(-c2ccc(OC)c(OC)c2)nc2c(Cl)cc(C(F)(F)F)cn12 | . | i | . | . | ? | .
COC(=O)c1ccc(CC(=O)c2nc3ccccc3s2)cc1 | 7% | i | ? | 2% | i | -65%
CCN(CC)S(=O)(=O)c1cccc(C(=O)OCC(=O)c2ccc3c(c2)OCCO3)c1 | -17% | i | -3% | 3% | 13µM* | 34%
COc1cccc(NC(=S)NCCC(c2ccccc2)c2ccccc2)c1 | -2% | i | 22µM* | ? | i | ?
CCCc1cc(-c2ccc3c(c2)COc2c4ccccc4nn2-3)on1 | -3% | i | . | 16µM* | i | .
CCOc1ccc(C2c3c(oc4cc(C)c(C)cc4c3=O)C(=O)N2c2ccccn2)cc1 (stereo not given) | . | i | . | . | i | .
O=c1oc(C2(O)CCCCC2)cc2ccc(-c3ccc4[nH]ccc4c3)cc12 | 23% | 0.82µM* | . | ? | ? | .
c1ccc(-c2nc3ccccc3o2)nc1 | -3% | i | -13% | 4% | i | -11%
S=c1nc(Cc2ccccc2)[nH]c2ccccc12 | -3% | i | 6.3µM* | 17% | i | 2.8µM*

Assay outcomes (PubChem)
